Most compounds without a hit are left out; they make up all but 22% or so of the library.
F-actin modifier – cytoskeleton assembly modification; inhibition, % at 2 µM; 0.18% of 91,000 active; HUVEC TNFa F-actin phalloidin imaging, high content; AID 836;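 active means inhibition above the batch mean plus 3 SD and confirmed as a hit by visual image inspection, cut at about 30% in these data, passing the limit was not always enough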
E-sel TNF inh – blocks E-selectin expression induced by TNF alpha | HUVEC TNFa-induced E-selectin immunofluorescence, high content | inhibition, % at 2 µM | 0.71% of 120,000 active | AID 1246;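 active means inhibition above the batch mean plus 3 SD, and confirmed as a hit on visual image review, cut at about 43% in these data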;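 further: 0% = TNF-stimulated DMSO wells and 100% = unstimulated control wells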
CYP2C9 inh – blocks human cytochrome P450 2C9; P11712; CYP2C9 Supersomes, luciferin-H conversion, luminescence; inhibition, % at 5 µM; 20% of 96,000 active;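 active means blocking of liver enzyme CYP2C9 beyond about 50% at 5 µM, limit read from the data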
Target sequence (P11712 whole entry, looked up): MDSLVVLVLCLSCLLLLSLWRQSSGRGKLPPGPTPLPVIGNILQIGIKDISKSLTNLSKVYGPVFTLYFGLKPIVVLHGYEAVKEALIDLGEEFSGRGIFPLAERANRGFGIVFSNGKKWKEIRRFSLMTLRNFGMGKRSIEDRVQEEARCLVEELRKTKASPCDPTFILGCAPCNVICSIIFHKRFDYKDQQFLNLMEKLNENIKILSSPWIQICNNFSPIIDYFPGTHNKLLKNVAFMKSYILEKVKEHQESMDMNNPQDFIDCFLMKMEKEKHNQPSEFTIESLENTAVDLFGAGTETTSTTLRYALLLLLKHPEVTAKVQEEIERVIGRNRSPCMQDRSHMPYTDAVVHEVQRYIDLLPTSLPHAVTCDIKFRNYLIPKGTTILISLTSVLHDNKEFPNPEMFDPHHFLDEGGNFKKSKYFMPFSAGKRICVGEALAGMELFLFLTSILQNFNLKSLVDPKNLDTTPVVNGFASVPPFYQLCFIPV
CYP2C9 activ – activators of human CYP2C9; activation factor at 5 µM; P11712; recombinant CYP2C9, luciferin-H conversion, luminescence; stronger effect = higher value; factor 1 = untreated enzyme, 0 = blocked; AID 1024; 1.4% of 96,000 active;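 active means activation factor of 2 or more for CYP2C9 at a 5 µM dose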;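 further: 0 = sulfaphenazole-blocked wells and 1 = vehicle-only wells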
CYP2C19 inh – blocks human cytochrome P450 2C19 | 21% of 96,000 active | CYP2C19 Supersomes, luciferin-H EGE luminescence, 30 min | P33261 | inhibition, % at 5 µM;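 active means CYP2C19 inhibition above a set limit at 5 µM in the primary screen, cut at about 50% in these data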;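 further: plate controls were negative control wells for no effect and 2.5 mM tranylcypromine positive control for full effect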
CYP2C19 activ – cytochrome P450 2C19 (human) activation. P33261. recombinant CYP2C19, luciferin-H EGE luminescence; stronger effect = higher value; 0 = fully inhibited enzyme, 1 = untreated enzyme. activation factor at 5 µM. 96,000 tested, under 10 active. AID 1025;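 active means activation factor of at least 2 at 5 µM in the primary screen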;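 further: 0 = wells with 2.5 mM tranylcypromine and 1 = vehicle-only wells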
The depositor's hits bear a star; . = not tested or not shown.

SMILES	F-actin modifier	E-sel TNF inh	CYP2C9 inh	CYP2C9 activ	CYP2C19 inh	CYP2C19 activ
O=S(=O)(Cc1cc(Cl)nc(-c2ccccc2)n1)c1ccccc1	.	.	-38	1.4	92*	0.1
COc1cccc(NC(=O)COC(=O)c2ccc(S(=O)(=O)NCc3ccco3)cc2)c1	11	18	86*	0.1	7	0.9
Cc1csc(NC(=O)C2CCCCC2C(=O)O)n1 (stereo not drawn)	11	6	-11	1.1	-11	1.1
Cc1cc2ncc(-c3ccc(Cl)cc3)c(N)n2n1	4	.	77*	0.2	35	0.7
CCOP(=O)(OCC)c1nc(/C=C/c2ccccc2)oc1NCc1ccccc1	-15	22	36	0.6	56*	0.4
CN(C)c1ccc(C(=S)N2CCN(c3ccccc3)CC2)cc1	-21	21	14	0.9	49	0.5
CN(C)c1ccc(C(CNC(=O)c2ccccc2)c2c[nH]c3ccccc23)cc1 (stereo not drawn)	.	23	.	.	.	.
CCCCC(CC)CN1C(=O)/C(=C/c2ccncc2)SC1=S (stereo not drawn)	-9	0	70*	0.3	62*	0.4
Cc1ccc(Cn2cc(S(=O)(=O)c3ccc(C(C)C)cc3)c(=O)c3cc4c(cc32)OCO4)cc1	.	12	.	.	.	.
CCOc1cc(C(=O)OCC(=O)c2c(C)[nH]c3ccccc23)ccc1OCC(=O)N1CCOCC1	50*	-11	44	0.6	37	0.6
COc1ccccc1C1=NOC(COC(=O)c2ccc3ccccc3n2)C1 (stereo not drawn)	4	-48	-121	2.2*	35	0.7
O=C(CSc1nc2ccccc2s1)N1CCOCC1	-2	5	26	0.7	78*	0.2
Cc1ccc2c(CSc3nnc(N)s3)cc(=O)oc2c1	-16	25	40	0.6	85*	0.2
Cc1c(OC(=O)CNC(=O)OC(C)(C)C)ccc2c3c(c(=O)oc12)CCC3	-7	-13	-173	2.7*	41	0.6
COc1ccc(-c2nn3c(-c4ccccc4)nnc3s2)cc1	-2	3	70*	0.3	74*	0.3
CC(C)COC(=O)c1ccccc1OC(=O)c1ccncc1	.	-21	.	.	.	.
CC(OC(=O)c1cc(=O)[nH]c2ccccc12)c1ccccc1 (stereo not drawn)	-3	-10	54*	0.5	38	0.6
N#Cc1nc(COc2ccc(Br)cc2)oc1N1CCCC1	-4	-6	65*	0.4	99*	0
CCn1cc(Br)c(C(=O)N(C)Cc2ccccc2)n1	4	-5	-40	1.4	92*	0.1
Cc1ccn2cc(CNS(=O)(=O)c3ccc4c(c3)OCCO4)nc2c1	-5	.	-18	1.2	17	0.8
Cc1ccc([N+](=O)[O-])cc1NC(=S)NC(=O)C(C)(C)C	-16	-6	82*	0.2	59*	0.4
CCN(CC)C(=O)CCc1nc2sc3c(c2c(=O)[nH]1)CCCC3	13	1	47	0.5	65*	0.4
O=C(NCCCN1CCN(CCCNC(=O)c2ccc(F)cc2)CC1)c1ccc(F)cc1	-7	-65	-20	1.2	-17	1.2
Cn1c(=O)c2c(ncn2CC(=O)OCc2ccccc2)n(C)c1=O	1	1	63*	0.4	2	1
CCOC(=O)CN(C(=O)CNC(=O)c1cccs1)C(C(=O)NC1CCCCC1)c1cccnc1 (stereo not drawn)	-7	-4	.	.	.	.
SMILES	F-actin modifier	E-sel TNF inh	CYP2C9 inh	CYP2C9 activ	CYP2C19 inh	CYP2C19 activ
Cc1nc2c([nH]1)C1(CCN(Cc3ccccc3)CC1)C(C#N)=C(N)O2	-6	20	14	0.9	18	0.8
CCN(Cc1nc2cc(OC)c(OC)cc2c(=O)[nH]1)C(=O)c1ccc(S(=O)(=O)N(C)C)cc1	2	-7	54*	0.5	30	0.7
Cc1ccc(N2CC(C(=O)N3CCN(C(=O)c4ccco4)CC3)CC2=O)cc1 (stereo not drawn)	8	4	8	0.9	4	1
CSc1nc(-c2ccco2)nn1C(=O)c1cccs1	7	2	88*	0.1	38	0.6
CCN(CC)c1ccc(-c2nc3cnccc3n2C)cc1	.	-26	92*	0.1	90*	0.1
COc1ccc(C2C(C#N)=C(N)Oc3cc(O)ccc32)cc1OC (stereo not drawn)	43	24	36	0.6	38	0.6

Compound activity deposited in PubChem by several laboratories.
